Data as given in PubChem BioAssay AID651791 (National Center for Advancing Translational Sciences (NCATS), 2012).
Results filed as inconclusive are left out. Calls come from the whole dose curve; as a rule, active = well fitted inhibition curve with a large enough effect; inconclusive = small, poorly fitted or top-dose-only effect; inactive = no such curve, though single readings can be large or run the other way.

assay: InCell qHTS Assay for Inhibitors of the mTORC1 Signaling Pathway in MEF (Tsc2-/-, p53-/-) Cells: Hit Validation; conditions: phospho-rpS6 immunofluorescence, 24 h; activity change, negative = inhibition: at 38.3 µM (top of the series);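 note: phospho-S6 Ser235/236 signal normalized to propidium iodide cell count per well; nearly all actives have a fitted effect of over 75% in size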

`CCOC(=O)N1CCN(Cc2nc3cc(NC(=O)C(C)C)ccc3n2C(C)C)CC1` and `CC(C)OCc1cc(CN2CCN(c3cccc(C(F)(F)F)c3)CC2)c(O)c2ncccc12` are the same in activity change, negative = inhibition: -100% for the first, -100% for the second.

`CCOc1cc(C(=O)Nc2ccc(-c3cn4cccnc4n3)cc2)cc(OCC)c1OCC` and `Cn1nc(-c2ccc(OCC(=O)Nc3ccc(Cl)cc3)cc2)c2ccccc2c1=O` are the same in activity change, negative = inhibition: -100% for the first, -100% for the second.

First: CCc1ccc(S(=O)(=O)N(C(=O)Oc2ccccc2)c2ccc3oc(C)c(C(=O)OC)c3c2)cc1
Second: CCOc1ccc(S(=O)(=O)N(C(C)=O)c2ccc3oc(C)c(C(=O)OC)c3c2)cc1
The activity change, negative = inhibition of the first is higher: -12.1% for the first, -100% for the second.

First: CCCSc1ncc(Cl)c(C(=O)Nc2ccc(S(=O)(=O)N3CCCCC3C)cc2)n1 (stereo unspecified)
Second: CC(C)(C)c1ccc(S(=O)(=O)N2CCC(c3ccncc3)CC2)cc1
The activity change, negative = inhibition of the first is lower: -100% for the first, -29.8% for the second.

`CS(=O)(=O)N(CC(=O)NCCc1ccccc1)c1cc(C(F)(F)F)ccc1Cl` and `COc1ccc(NC(=O)c2ccco2)cc1NC(=O)COc1ccccc1Cl` are the same in activity change, negative = inhibition: -100% for the first, -100% for the second.

Going from `Cc1cccc(NC(=O)c2sc3nc4c(cc3c2N)CCCCCC4)c1C` to `COc1ccc(OC)c(Nc2c3c(nc4ccccc24)CCC3)c1`, the activity change, negative = inhibition falls from -11% to -25.7%.

`CCOC(=O)c1c(NC(=O)c2cc(CC)on2)sc(C(C)=O)c1C` and `CC(C)CCNC(=O)Nc1ccc2c(c1)N(C)C(=O)c1ccccc1S2` are the same in activity change, negative = inhibition: -100% for the first, -100% for the second.

`COc1ccc(Cl)cc1NC(=O)CSc1nc(-c2ccco2)cc(C(F)(F)F)n1` and `COc1ccc(CNC(=O)c2cccc(N3CCCS3(=O)=O)c2)cc1OC` are the same in activity change, negative = inhibition: -100% for the first, -100% for the second.
